In PubChem BioAssay (NCATS) one finds Potency, max response and outcome data, which are given here for nine compounds.

Assay [1] can be described thus: qHTS for Inhibitors of the Functional Ribonucleoprotein Complex (vRNP) of Lassa (LASV) Arenavirus: LASV Primary Screen - GLuc reporter signal (AID 1347082; calls by dose curve; tested in HEK293 reporter line; note: nearly all actives have a fitted effect of over 60% in size; note: potency is the fitted concentration of half-maximal effect).
For assay [2], the target named is Luciferin 4-monooxygenase (Photinus pyralis) (UniProt P08659). Put plainly: Biochemical firefly luciferase enzyme assay for NPC (AID 624030).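 Note: purified P. pyralis luciferase at 10 nM with luciferin and ATP substrate; 0% = DMSO and -100% = full luciferase inhibition by PTC124 control; nearly all actives have a fitted effect of over 70% in size.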 Summed up: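 Purified P. pyralis luciferase at 10 nM in 50 mM Tris Acetate (final), luminescence read within 5 minutes of enzyme addition to compounds. Activity normalised to PTC124 versus DMSO; concentration-response curves classed by r2, magnitude and activity.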

Assay [3] can be described thus: qHTS Assay for Identifying Gametocytocidal Compounds (AID 743244).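 Note: % is set by controls: 0 for no effect and ±100 for the full control effect; actives lower the fluorescent signal which means gametocytes are killed.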 As to conditions: P. falciparum 3D7 stage III-V gametocytes, alamarBlue, 72 h; max response: active compounds read low. Summed up:
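Stage III–V gametocytes of P. falciparum 3D7 were seeded at 20,000 cells/well onto pre-dispensed compounds. After 72 h, 37 °C, 5% CO2, alamarBlue was added for another 24 h.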

Assay [4] in a line: P-glycoprotein substrates identified in KB-8-5-11 adenocarcinoma cell line, qHTS therapeutic library screen (AID 1346987). Note: nearly all actives have a fitted effect of over 65% in size. Note: potency is the fitted concentration of half-maximal effect. Summed up: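 Compounds are pinned in dose-response onto KB-8-5-11 cells (500 cells/well, colchicine-free medium) and left 72 h at 37 degree C. CellTiter-Glo luminescence then yields AC50 values.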
The target of assay [5] is Cytochrome P450 2D6 (Homo sapiens) (UniProt P10635). Briefly: Cytochrome P450 family 2 subfamily D member 6 (CYP2D6) small molecule antagonists: luciferase biochemical (cell-free) qHTS assay (AID 1645840; active = well fitted curve in the direction sought with a large enough effect in the repeat runs; an effect the other way counts as inactive or inconclusive; note: potency is the fitted concentration of half-maximal effect; nearly all actives have a fitted effect of over 55% in size). Summed up: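 P450-Glo CYP2D6 system: proluciferin substrate converted by enzyme to luciferin, read by luminescence proportional to activity. Enzyme-substrate mix with compound 10 min at room temperature, then NADPH regeneration 1 h before detection reagent.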

In assay [6] the target is Cytochrome P450 2C9 (Homo sapiens) (UniProt P11712). Put plainly: Cytochrome P450 family 2 subfamily C member 9 (CYP2C9) small molecule antagonists: luciferase biochemical (cell-free) qHTS assay (AID 1645842; active = well fitted curve in the direction sought with a large enough effect in the repeat runs; an effect the other way counts as inactive or inconclusive; note: potency is the fitted concentration of half-maximal effect; nearly all actives have a fitted effect of over 55% in size). Summed up:
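P450-Glo CYP2C9 system: proluciferin substrate with enzyme in mix containing 0.4% BSA, 10 min at room temperature, then NADPH regeneration solution added and incubated 1 h at 37C. Detection reagent stopped reaction; luminescence read after 20 min as RLU.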

In assay [7] the test system is astro. Briefly: Drug repurposing screens with cells derived from glioblastoma tumor samples (AID 1345199). Note: nearly all actives have a fitted effect of over 40% in size. Note: potency is the fitted concentration of half-maximal effect. As to conditions: viability, ATP luminescence, 48 h; series mostly up to 45.9 µM. Summed up:
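Primary testing used CD133+ neurospheres from four GBM patients, seven concentrations, 48 h exposure and ATP-based viability; confirmation added three slower-growing patient lines.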

A short description of assay [8]: P-glycoprotein substrates identified in KB-3-1 adenocarcinoma cell line, qHTS therapeutic library screen (AID 1346986). Note: nearly all actives have a fitted effect of over 60% in size.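 Note: potency is the fitted concentration of half-maximal effect; potency is for cytotoxicity meaning loss of cell viability.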 Summed up:
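In 1536-well format, 500 cells/well received pinned compound titrations and were incubated 72 h, 5% CO2. Viability was read by CellTiter-Glo; cytotoxic if AC50 < 10 uM and efficacy >50%.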

Assay [9] can be described thus: Primary qHTS for inhibitors of nuclear receptor binding SET domain protein 2 (NSD2) in an RCH-ACV wild type WT cells (2C) (AID 1645877). Note: nearly all actives have a fitted effect of over 70% in size. Note: potency is the fitted concentration of half-maximal effect.
The target in assay [10] is Calcium and integrin-binding protein 1 (Homo sapiens) (UniProt Q99828). Briefly: Primary qHTS for Identification of Calcium Integrin Binding Protein 1 (CIB1) Competitor (AID 1508620).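 Note: GST tagged CIB1 binding a fluorescein labelled alphaIIb integrin peptide tracer; top concentration of the series differs between compounds; % is set by controls: 0 for no effect and ±100 for the full control effect.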 Summed up:
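Fluorescence polarization competition: GST-tagged CIB1 (1 uM final) preincubated with compound 15 min at room temperature, then FITC-labelled alphaIIb peptide (100 nM final) added. After 15 min at room temperature, polarization read at Ex 480/Em 540.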

Assay [11] can be described thus: Primary qHTS for inhibitors of nuclear receptor binding SET domain protein 2 (NSD2) in an isogenic RCH-ACV NSD2 p.E1099K mutant (9B) (AID 1645876). Note: potency is the fitted concentration of half-maximal effect; nearly all actives have a fitted effect of over 70% in size.
Assay [12] addresses Glutathione peroxidase 1 (Homo sapiens) (UniProt P07203). Briefly: Primary qHTS Assay for Inhibitors of Recombinant Selenoprotein Glutathione Peroxidase 1 (GPX1) (AID 1845191). Note: % is set by controls: 0 for no effect and ±100 for the full control effect; nearly all actives have a fitted effect of over 65% in size. Summed up: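 GR-coupled readout: NADPH consumption tracked by fluorescence, ex 340/em 450 nm, at t=0 and after 15 min at RT. Final mix 10 nM GPX1, 1 mM GSH, 0.5 mM CHP, 0.5 mM NADPH, 100 nM GR, 0.01% BSA, following 30 min enzyme–compound preincubation.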

For assay [13], the target named is Phospholipid hydroperoxide glutathione peroxidase GPX4 (Homo sapiens) (UniProt P36969). Briefly: Primary qHTS Assay for Inhibitors of Recombinant Selenoprotein Glutathione Peroxidase 4 (GPX4) (AID 1845192). Note: % is set by controls: 0 for no effect and ±100 for the full control effect; nearly all actives have a fitted effect of over 65% in size. Summed up: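 Steps: GPX4 plus compound, 30 min RT; add GR/GSH/NADPH master mix; start with cumene hydroperoxide; read 340/450 nm fluorescence at 0 and 15 min. Finals were 200 nM GPX4, 1 mM GSH, 0.5 mM CHP, 0.5 mM NADPH, 100 nM GR.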

In assay [14] the target is Luciferin 4-monooxygenase (Photinus pyralis) (UniProt P08659). Put plainly: Primary firefly luciferase (FLuc) qHTS assay for identification of artifact compounds. (AID 1845220). Note: nearly all actives have a fitted effect of over 60% in size. The settings on record: outcome: dose series up to 54.1 µM unless noted. Summed up:
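Enzymatic FLuc inhibition assay: compounds pre-exposed to luciferin/ATP (10 uM each) for 15 min, then purified P. pyralis enzyme at 10 nM added. Read-out: luminescence at 5 min.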

In assay [15] the test system is Nanoluciferase (engineered Oplophorus gracilirostris luciferase). Put plainly: Primary Nanoluciferase (NLuc) qHTS assay for identification of artifact compounds. (AID 1845222).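 Note: NLuc secreted into diluted conditioned medium of S16 cells; 0% = DMSO and -100% = no enzyme.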 Summed up:
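S16 cell supernatant NLuc, 1:55; cpds qHTS; 15 min RT dark; Nano-Glo substrate 1:100, 5 min; luminescence; Hill fit of % inhibition.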

Assay [16] is described as follows: Primary redox qHTS assay for identification of artifact compounds. (AID 1845223).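 Note: 0% = DMSO and 100% = reference compound.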 Summed up: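 Redox-cycling detection via DTT (250 uM final) oxidation coupled to Amplex Red (25 uM)/HRP (250 mU/mL) in HBSS. 15 min preincubation plus 30 min after DTT, room temperature. Ex/Em 525/598 nm; 4-parameter Hill fit against DMSO and 10 uM DA3003.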
The subject of assay [17] is JEG-3. Put plainly: Primary qHTS to identify gynecologic anti-cancer compounds using libraries of approved drugs and bioactive compounds (AID 1345084). Note: % is set by controls: 0 for no effect and ±100 for the full control effect; nearly all actives have a fitted effect of over 55% in size. The settings on record: Gynecologic cancer cell panel viability, ATPlite luminescence, 48 h; series mostly up to 57.5 µM. Summed up:
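Cytotoxicity screen measuring ATP content by luciferase luminescence. Each compound is applied at five concentrations for 48 h at 37 C with 5% CO2.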

Assay [18] can be described thus: Confirmatory qHTS for VERO E6 Cytotoxicity Assay: Counterscreen for SARS-CoV-2 CPE Assay (AID 1508605; calls by dose curve; note: % is set by controls: 0 for no effect and ±100 for the full control effect; nearly all actives have a fitted effect of over 60% in size).
A short description of assay [19]: Confirmatory qHTS for activators (rescue) of SARS-CoV-2 Cytopathic Effect (CPE) (AID 1508606; calls by dose curve; note: potency is the fitted concentration of half-maximal effect; nearly all actives have a fitted effect of over 70% in size).
A short description of assay [20]: qHTS for Inhibitors of the Functional Ribonucleoprotein Complex (vRNP) of Lassa (LASV) Arenavirus: Viability assay - alamar blue signal for LASV Primary Screen (AID 1347083; calls by dose curve; tested in HEK293 reporter line; note: % is set by controls: 0 for no effect and ±100 for the full control effect; nearly all actives have a fitted effect of over 80% in size).
Assay [21] is described as follows: qHTS for Inhibitors of the Functional Ribonucleoprotein Complex (vRNP) of Lymphocytic Choriomeningitis Arenaviruses (LCMV): Viability assay - alamar blue signal for LCMV Primary Screen (AID 1347085; calls by dose curve; tested in HEK293 reporter line; note: % is set by controls: 0 for no effect and ±100 for the full control effect; nearly all actives have a fitted effect of over 80% in size).
Assay [22] concerns the target Nucleoprotein (Lymphocytic choriomeningitis virus (strain Armstrong)) (UniProt P09992). Briefly: qHTS for Inhibitors of the Functional Ribonucleoprotein Complex (vRNP) of Lymphocytic Choriomeningitis Arenaviruses (LCMV): LCMV Primary Screen - GLuc reporter signal (AID 1347086; calls by dose curve).

Unmarked numbers belong to inactive results. Results filed as inconclusive are left out. Active and inactive are the calls of the source. Unless noted, calls come from the whole dose curve; as a rule, active = well fitted curve in the direction sought with a large enough effect; inconclusive = small, poorly fitted or top-dose-only effect, or another doubt; inactive = no such curve, though single readings can be large; an effect the other way counts as inactive or inconclusive.

Luciferin 4-monooxygenase (Photinus pyralis), sequence (P08659 whole entry, looked up): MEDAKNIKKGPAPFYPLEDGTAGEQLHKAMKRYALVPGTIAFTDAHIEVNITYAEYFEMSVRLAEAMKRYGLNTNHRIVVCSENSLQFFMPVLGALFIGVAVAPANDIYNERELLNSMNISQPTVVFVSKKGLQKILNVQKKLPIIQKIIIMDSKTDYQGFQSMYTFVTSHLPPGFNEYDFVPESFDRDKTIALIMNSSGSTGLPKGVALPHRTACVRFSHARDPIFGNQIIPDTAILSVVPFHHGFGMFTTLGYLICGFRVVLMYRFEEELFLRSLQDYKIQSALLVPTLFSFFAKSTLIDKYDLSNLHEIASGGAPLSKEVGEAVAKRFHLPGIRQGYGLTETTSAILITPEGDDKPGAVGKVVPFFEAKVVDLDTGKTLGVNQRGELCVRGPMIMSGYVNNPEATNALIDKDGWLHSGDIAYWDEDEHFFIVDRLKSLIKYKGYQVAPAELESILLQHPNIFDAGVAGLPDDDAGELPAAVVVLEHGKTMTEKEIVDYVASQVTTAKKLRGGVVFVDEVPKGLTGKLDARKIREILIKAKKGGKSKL
Glutathione peroxidase 1 (Homo sapiens), sequence (P07203 whole entry, looked up): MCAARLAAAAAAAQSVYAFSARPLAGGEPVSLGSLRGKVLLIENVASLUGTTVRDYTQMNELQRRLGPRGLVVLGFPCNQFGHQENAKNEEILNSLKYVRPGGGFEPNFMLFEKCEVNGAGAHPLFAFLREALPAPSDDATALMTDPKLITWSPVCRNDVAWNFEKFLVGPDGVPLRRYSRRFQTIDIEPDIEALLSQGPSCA
Nucleoprotein (Lymphocytic choriomeningitis virus (strain Armstrong)), sequence (P09992 whole entry, looked up): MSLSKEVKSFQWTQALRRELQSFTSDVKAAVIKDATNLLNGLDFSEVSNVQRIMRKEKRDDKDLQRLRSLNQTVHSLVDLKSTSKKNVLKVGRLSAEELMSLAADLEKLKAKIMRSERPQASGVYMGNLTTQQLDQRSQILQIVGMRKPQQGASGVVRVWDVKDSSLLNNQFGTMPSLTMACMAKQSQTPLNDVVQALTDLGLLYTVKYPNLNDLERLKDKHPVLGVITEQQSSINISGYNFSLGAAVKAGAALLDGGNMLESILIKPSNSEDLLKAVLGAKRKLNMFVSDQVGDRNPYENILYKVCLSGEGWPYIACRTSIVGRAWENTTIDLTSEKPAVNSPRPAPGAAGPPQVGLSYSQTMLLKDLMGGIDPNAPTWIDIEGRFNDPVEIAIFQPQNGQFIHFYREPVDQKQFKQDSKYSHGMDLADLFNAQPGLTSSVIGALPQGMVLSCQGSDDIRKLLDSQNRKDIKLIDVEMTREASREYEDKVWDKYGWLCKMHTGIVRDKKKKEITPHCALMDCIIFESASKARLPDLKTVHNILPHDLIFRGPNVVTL
Calcium and integrin-binding protein 1 (Homo sapiens), sequence (Q99828 whole entry, looked up): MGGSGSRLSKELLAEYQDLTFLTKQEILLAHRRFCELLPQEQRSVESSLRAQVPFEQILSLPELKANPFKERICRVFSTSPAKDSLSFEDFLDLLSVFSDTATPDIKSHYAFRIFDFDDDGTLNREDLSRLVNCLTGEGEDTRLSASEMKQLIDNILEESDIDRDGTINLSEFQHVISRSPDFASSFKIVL
Cytochrome P450 2C9 (Homo sapiens), sequence (P11712 whole entry, looked up): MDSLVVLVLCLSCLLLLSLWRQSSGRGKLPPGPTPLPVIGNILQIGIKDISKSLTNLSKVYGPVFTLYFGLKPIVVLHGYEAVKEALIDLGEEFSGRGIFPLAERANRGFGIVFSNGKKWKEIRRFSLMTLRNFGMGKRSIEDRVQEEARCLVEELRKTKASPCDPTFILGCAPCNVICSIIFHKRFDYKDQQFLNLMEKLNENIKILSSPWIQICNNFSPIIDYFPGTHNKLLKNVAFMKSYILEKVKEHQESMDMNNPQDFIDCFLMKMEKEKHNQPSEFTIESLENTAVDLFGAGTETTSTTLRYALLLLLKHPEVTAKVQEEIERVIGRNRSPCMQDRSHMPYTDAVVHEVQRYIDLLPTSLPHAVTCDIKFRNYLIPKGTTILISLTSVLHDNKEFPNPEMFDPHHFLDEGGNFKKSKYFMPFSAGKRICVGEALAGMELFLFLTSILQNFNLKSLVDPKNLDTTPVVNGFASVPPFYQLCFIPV
Phospholipid hydroperoxide glutathione peroxidase GPX4 (Homo sapiens), sequence (P36969 whole entry, looked up): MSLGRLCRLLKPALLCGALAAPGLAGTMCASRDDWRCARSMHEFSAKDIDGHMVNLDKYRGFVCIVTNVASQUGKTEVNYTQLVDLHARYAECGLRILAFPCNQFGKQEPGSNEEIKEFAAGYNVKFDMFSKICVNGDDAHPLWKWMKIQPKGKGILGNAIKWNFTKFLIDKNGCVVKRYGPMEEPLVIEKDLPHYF
Cytochrome P450 2D6 (Homo sapiens), sequence (P10635 whole entry, looked up): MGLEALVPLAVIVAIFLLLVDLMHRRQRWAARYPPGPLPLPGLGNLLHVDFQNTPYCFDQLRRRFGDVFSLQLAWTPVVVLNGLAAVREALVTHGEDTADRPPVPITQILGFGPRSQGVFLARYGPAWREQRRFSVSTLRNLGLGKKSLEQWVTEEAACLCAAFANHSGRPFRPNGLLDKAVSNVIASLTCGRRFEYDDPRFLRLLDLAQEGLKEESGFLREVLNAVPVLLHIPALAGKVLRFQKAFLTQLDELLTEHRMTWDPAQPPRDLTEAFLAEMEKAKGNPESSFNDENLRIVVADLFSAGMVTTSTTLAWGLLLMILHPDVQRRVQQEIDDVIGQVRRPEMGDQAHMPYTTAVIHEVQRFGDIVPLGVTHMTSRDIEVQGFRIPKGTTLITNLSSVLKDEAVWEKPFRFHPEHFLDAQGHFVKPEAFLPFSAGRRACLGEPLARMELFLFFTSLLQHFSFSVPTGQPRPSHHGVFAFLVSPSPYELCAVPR

As to `CC(=O)O[C@@]12CO[C@@H]1C[C@H](O)[C@@]1(C)C(=O)[C@H](O)C3=C(C)[C@@H](O)C[C@@](O)([C@@H](OC(=O)c4ccccc4)C12)C3(C)C` (some centres undefined), in [1], the Potency entry was “inactive”.

For `CCOP(=S)(OCC)SCSc1ccc(Cl)cc1`, the Potency entry in assay [2], in assay [4] and in assay [7] was “inactive” each time. Further, the max response in assay [3] was -1.21%. For the same compound, the Potency in assay [5] is 9.52 µM (active); in assay [6], 0.213 µM (active).

Take `Nc1ccn(CC(CO)OCP(=O)(O)O)c(=O)n1` (centres undefined): the Potency result in [8], in assay [4] and in assay [9] was “inactive” each time.

Regarding `CCCNC(=O)[C@H]1O[C@H]1C(=O)N[C@H](C(=O)N1CCC[C@@H]1C(=O)OC)C(C)CC` (some centres undefined), the Potency in assay [1] is 27.3 µM (active).

Regarding `COc1cc([C@@H]2c3cc4c(cc3[C@@H](O)[C@H]3COC(=O)[C@H]23)OCO4)cc(OC)c1O`, the max response in [3] was 5.77%. Besides, the Potency in [4] was 0.651 µM (active).

As for `CC[C@@H](C)[C@H]1C(=O)O[C@H](C(C)C)C(=O)N(C)[C@@H]([C@@H](C)CC)C(=O)O[C@H](C(C)C)C(=O)N(C)[C@@H]([C@H](C)CC)C(=O)O[C@H](C(C)C)C(=O)N1C`, the Potency result in assay [10], in [12], in assay [13], in assay [15], in assay [16] and in assay [17] was “inactive” throughout. The Potency in [11] is 4.3 µM (active). Also, the outcome in [14] was “inactive [at 25.7 µM]”.

As to `COCC1OC(=O)c2coc3c2C1(C)C1=C(C3=O)C2CCC(=O)C2(C)CC1OC(C)=O` (centres undefined), the Potency in [8] is 20.6 µM (active); in [11], 3.66 µM (active); in assay [9], 1.3 µM (active).

Regarding `CC(=O)O[C@@H]1CC2C(C)(C)C(=O)C=C[C@]2(C)C2CC[C@]3(C)C(=CC(=O)O[C@H]3c3ccoc3)[C@@]21C` (some centres undefined), the Potency in assay [4] was 14.6 µM (active); in assay [19], 11.2 µM (active). Moreover, the Potency result in assay [18] and in assay [12] was “inactive” throughout.

Turning to `CCCCCc1cc(O)c2c(c1)OC(C)(C)c1ccc(C)cc1-2`, the Potency result in assay [2], in assay [1], in [20], in assay [21] and in [22] was “inactive” throughout. Besides, the Potency in [7] was 22.4 µM (active).
